In the library only some 1.2% were active in any assay of this set; here they are far more common.
CIT2-GFP yeast: modulators of TOR pathway CIT2-GFP in S. cerevisiae; S. cerevisiae CIT2-GFP strain, flow cytometry, 3 h; 100 means same as DMSO wells; GFP response vs DMSO, % at 10 µM; 320,000 tested, 0.065% active; AID 2029;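 active means GFP response relative to DMSO above a set limit, near the screen mean plus 3 SD, cut at about 150% in these data; inconclusive means Fewer than 70 cells measured for a yeast strain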;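 further: ratio of well median GFP fluorescence to mean of DMSO wells on the plate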
AGP1 TOR yeast: alters AGP1-GFP fluorescence in TOR pathway yeast screen | S. cerevisiae AGP1-GFP multiplex flow cytometry, 3 h; GFP as percent of DMSO wells | GFP response vs DMSO, % at 10 µM | 320,000 tested, 0.02% active | AID 2066;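 active means GFP response relative to DMSO above a set limit, near screen average plus 3 SD, cut at about 150% in these data; inconclusive means fewer than 70 cells counted for the yeast strain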;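 further: median GFP channel fluorescence of the gated AGP1 strain per well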
RPL19A-GFP yeast: alters RPL19A-GFP fluorescence in TOR pathway yeast screen; S. cerevisiae RPL19A-GFP strain, flow cytometry, 3 h; stronger effect = lower value; percent response vs DMSO, % at 10 µM; 330,000 tested, 0.3% active; AID 2025;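 active means percent response vs DMSO below 50%; inconclusive means fewer than 70 events counted for the yeast strain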;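 further: median channel GFP fluorescence of the barcoded RPL19A-GFP strain; ratio of sample median GFP to plate DMSO average so 100% = DMSO; lower means less RPL19A-GFP as with rapamycin TOR inhibition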
LAP4-GFP MLPCN: alters LAP4-GFP fluorescence in TOR pathway yeast screen; S. cerevisiae LAP4-GFP multiplex, flow cytometry GFP, 3 h; median GFP as percent of DMSO wells; GFP response vs DMSO, % at 10 µM; 320,000 tested, 0.34% active;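 active means GFP response vs DMSO above a set limit, about the screen mean plus 3 SD, cut at about 150% in these data; inconclusive means under 70 cell events counted for the yeast strain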
Pemphigus Ab inh: inhibitors of pemphigus antibody binding to human desmoglein-3 | P32926 | DSG3-coupled beads, scFv-anti-DSG3-GFP binding, flow cytometry; stronger effect = lower value | binding (percent of control), % at 10 µM | 310,000 tested, 0.48% active;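 active means binding more than 3 SD below its plate's average and above zero; inconclusive means below that plate limit but binding exactly zero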;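 further: hits lower antibody fragment binding to DSG3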
Target sequence (P32926 whole entry, looked up, the tested form may be a part): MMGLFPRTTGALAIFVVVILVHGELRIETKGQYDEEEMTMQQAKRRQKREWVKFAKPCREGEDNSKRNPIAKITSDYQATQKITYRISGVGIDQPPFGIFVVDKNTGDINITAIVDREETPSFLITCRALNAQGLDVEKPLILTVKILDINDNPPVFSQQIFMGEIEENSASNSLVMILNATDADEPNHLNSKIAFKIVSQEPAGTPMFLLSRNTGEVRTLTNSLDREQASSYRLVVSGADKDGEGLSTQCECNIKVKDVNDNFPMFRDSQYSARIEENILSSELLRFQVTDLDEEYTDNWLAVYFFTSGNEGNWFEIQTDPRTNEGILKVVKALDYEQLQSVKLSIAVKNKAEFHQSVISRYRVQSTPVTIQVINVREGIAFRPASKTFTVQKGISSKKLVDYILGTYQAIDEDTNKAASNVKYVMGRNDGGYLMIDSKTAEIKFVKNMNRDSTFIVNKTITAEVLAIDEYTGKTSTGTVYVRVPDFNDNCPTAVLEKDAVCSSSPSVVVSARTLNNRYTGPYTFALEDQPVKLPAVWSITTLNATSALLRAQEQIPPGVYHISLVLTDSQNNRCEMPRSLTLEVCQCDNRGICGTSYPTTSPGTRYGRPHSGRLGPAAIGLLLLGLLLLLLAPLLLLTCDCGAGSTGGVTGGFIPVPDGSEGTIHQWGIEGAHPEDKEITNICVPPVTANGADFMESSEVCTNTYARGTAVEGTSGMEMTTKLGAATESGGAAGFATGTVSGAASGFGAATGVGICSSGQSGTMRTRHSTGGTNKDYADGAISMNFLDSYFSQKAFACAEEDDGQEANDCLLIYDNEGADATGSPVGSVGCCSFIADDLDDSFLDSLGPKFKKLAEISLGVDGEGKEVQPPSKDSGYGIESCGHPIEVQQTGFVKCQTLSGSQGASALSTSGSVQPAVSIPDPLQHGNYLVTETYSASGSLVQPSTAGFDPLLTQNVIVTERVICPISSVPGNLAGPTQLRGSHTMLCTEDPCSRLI
MEP2 TOR yeast: modulators of TOR pathway MEP2-GFP in S. cerevisiae | S. cerevisiae MEP2-GFP strain, flow cytometry GFP, 3 h; 100% = DMSO control level | GFP response vs DMSO, % at 10 µM | 330,000 tested, 0.51% active;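 active means GFP response versus DMSO above a set limit, roughly screen mean plus 3 SD, cut at about 180% in these data; inconclusive means fewer than 70 cells counted for a yeast strain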;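 further: median GFP fluorescence of the barcode-gated MEP2-GFP cells per well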
* hit, by the source's call; ? = inconclusive; · = not tested or not shown; + = active, no number; [ ] = remark or other dose.

SMILES	CIT2-GFP yeast	AGP1 TOR yeast	RPL19A-GFP yeast	LAP4-GFP MLPCN	Pemphigus Ab inh	MEP2 TOR yeast
Cc1ccc(/C=C/C(=O)OCC(=O)N(CC(C)C)c2c(N)n(Cc3ccccc3)c(=O)[nH]c2=O)o1	98	99	97	97	92*	98
CCCCc1nc2cc(C(=O)NCCc3c(C)n[nH]c3C)ccc2o1	94	99	98	110	·	115
Oc1ccc(CCc2ccccn2)cc1	·	·	·	·	112	·
COc1ccc(S(=O)(=O)N2CCOC2CNC(=O)C(=O)NCC(C)C)cc1OC (configuration not stated)	108	99	106	86	98	104
Cc1ccc(NC(=O)Nc2nnc(Cc3ccc([N+](=O)[O-])cc3)s2)cc1	99	96	104	99	69	105
C#CCOCCOCCOCCNc1nc(N2CCN(C(=O)[C@H](CCCCN)n3cc([C@@H](N)CC(C)C)nn3)CC2)nc(N2CCN(C(=O)[C@H](Cc3ccc(O)cc3)n3cc([C@@H](N)CC(C)C)nn3)CC2)n1	99	94	100	113	·	92
O=C(O)CC(NC(=O)/C(=C/c1ccccc1)NC(=O)c1ccccc1)c1ccccc1 (configuration not stated)	?	?	37*[may fluoresce violet]	44	104	261*[may fluoresce violet]
CCN(CC(=O)Nc1c(F)cccc1F)C(=O)c1ccc2ccccc2n1	101	104	97	104	111	98
Cc1ccc(Oc2ccc(Cl)cc2NC(=O)c2cnccn2)cc1	109	96	96	96	79*	99
CCN(CC)S(=O)(=O)c1ccc(N/N=C/c2ccc(OC)c(OC)c2OC)nc1	98	98	99	88	99	100
COc1ccc(C(=O)n2ncc(C#N)c2N)cc1	·	·	·	·	102	·
O=S(=O)(Nc1ccc(Br)cc1)c1cccc2nonc12	91	116	80	152*	109	95
CCCCOC(=O)c1ccc(NC(=S)NC(=O)c2c(Cl)cnn2C)cc1	101	101	104	102	113	105
CN1CCN(C(c2ccc(Cl)cc2)c2cc(Cl)c3cccnc3c2O)CC1 (configuration not stated)	80	38	65	164*	101	140
CCC(=O)c1ccc(CCCCCC(=O)O)s1	110	108	111	114	93	98
CN(C)c1nc(N)c([N+](=O)[O-])c(NCC2CCCO2)n1 (configuration not stated)	95	104	98	108	97	100
COc1ccc(S(=O)(=O)Nc2ccccc2Cl)cc1NC(C)=O	100	98	107	111	103	99
OC1(c2ccccc2)CC(c2ccccc2)c2ccccc2O1 (configuration not stated)	·	·	·	·	49*	·
Cn1c(C(=O)OCC(=O)NCc2cccs2)cc2sccc21	95	95	92	93	40*	94
COc1ccc2[nH]cc(/C=C/c3cc[n+](C)cc3)c2c1	?	?	78	134	208	369*[may fluoresce violet]
Cc1c(OC(C)C(=O)NCCCN2CCOCC2)ccc2c1oc(=O)c1ccccc12 (configuration not stated)	?	?	26*[may fluoresce violet]	91	100	162
C=CCn1c(SCC(=O)NC(=O)NCC(C)C)nnc1C1CCCCC1	·	22	53	84	·	527*[may fluoresce violet]
O=C(CSc1nc(O)cc(=O)n1-c1ccccc1)Nc1ccc2c3c(cccc13)CC2	107	99	105	89	41*	104
C#CCOCCOCCOCCNc1nc(N2CCN(C(=O)CCCCCCCCCCNC(=O)[C@H]([C@@H](C)CC)n3cc(CCCCN=C(N)N)nn3)CC2)nc(N2CCN(C(=O)CCCCCCCCCCNC(=O)[C@H](CCCN=C(N)N)n3cc(C[C@@H](C)CC)nn3)CC2)n1	96	93	75	165*	·	106
COC(=O)C1(C)CCCC2(C)C3CCC(C(C)C)C(CO)C3C(CO)CC12 (configuration not stated)	·	·	·	·	113	·
SMILES	CIT2-GFP yeast	AGP1 TOR yeast	RPL19A-GFP yeast	LAP4-GFP MLPCN	Pemphigus Ab inh	MEP2 TOR yeast
CCOC(=O)C1(C)/C(=N/Nc2ccccc2Cl)C(=O)C(=O)N1c1ccccc1 (configuration not stated)	?	·	41*[may fluoresce violet]	106	·	561*[may fluoresce violet]
COc1ccc(Cc2nnc(-c3ccc(F)cc3)o2)cc1OC	104	102	104	109	105	100
Cc1ccc(NC(=S)N(CCCN2CCOCC2)Cc2cccs2)c(C)c1	98	98	99	122	97	222*
COc1cc(OC)c(/C=N/NC(=O)c2ccc(NC(C)=O)cc2)cc1Br	·	·	·	·	74*	·
Clc1ccccc1CNCc1ccc2c(c1)OCO2	·	·	·	·	100	·
CCN(CC)C(=O)C1=C(C)N(Cc2ccc(C(C)(C)C)cc2)C(=O)C(CC(=O)NCc2cccs2)C1 (configuration not stated)	·	·	·	·	102	·
Cc1cccc2cc(C#N)c(NCCNC(=O)c3ccccc3)nc12	·	·	·	·	101	·
COCCCNC(=S)Nc1cccc(SC)c1	?	?	41*[may fluoresce violet]	62	110	243*[may fluoresce violet]
O=c1[nH]c(=O)c2nc3c4ccccc4c4ccccc4c3nc2[nH]1	92	91	94	92	29*	96
Cc1cc(C)cc(N(CC(=O)NC2CCC(C)CC2)S(=O)(=O)c2c(C)noc2C)c1 (configuration not stated)	96	100	100	99	91*	105
COc1ccc(/C=N/NC(=O)C(C)n2cnc3ccccc3c2=O)cc1 (configuration not stated)	95	103	104	91	97	98
Cc1cccc(CNC(=O)CCn2ccc3cc(S(=O)(=O)N4CCCC4)ccc32)c1	?	?	17*[may fluoresce violet]	67	101	161
Cc1cc2ccccc2n1CCNC(=O)COc1ccccc1	94	95	95	102	65*	96
NC(=O)CSCc1c(Cl)cccc1Cl	90	61	66	83	88	217*
CCN(CC)c1ccc(NC(=O)CCCCCN2C(=O)c3ccccc3C2=O)cc1	105	106	99	101	·	98
CCOC(=O)C1=C(N)n2c(s/c(=C\c3cccnc3)c2=O)=C(C(=O)OC)C1c1cccnc1 (configuration not stated)	98	100	101	100	88*	96
CCN(CC)S(=O)(=O)c1ccc(N2CCN(C)CC2)c(NC(=O)c2cc(=O)c3ccccc3o2)c1	?	?	39*[may fluoresce violet]	?	94	?
CC1(C)CC(=O)C(C(C2=C(O)CC(C)(C)CC2=O)c2cccs2)C(=O)C1 (configuration not stated)	105	96	103	119	85	185*
Cc1cc(C)c2c(N)c(C(=O)NN)sc2n1	88	97	93	108	85	97
C=CCn1c(SCC(=O)NC(=O)NCCC)nnc1C1CCCCC1	97	95	·	93	117	100
CCc1nc2c(c(=O)[nH]1)C1(CCCC1)Cc1ccccc1-2	101	109	103	96	98	108

Screening results (PubChem BioAssay)
